# A selection: hits, their analogues and other compounds. The true share with any hit is near 22%.
# Pf growth 96h: inhibits malaria parasite growth, 96 h. P. falciparum luciferase reporter growth, 96 h. Potency, µM (top dose mostly 28.7 µM), inactives show top-dose activity change, negative = inhibition, actives largely listed as inhibitors. 320,000 tested, 6.9% active. AID 504834; further: potency means the concentration at half of the fitted maximal effect; on the % scale 0 is the no-effect control and ±100 the full control effect
#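 Erythrocytes infected with luciferase-expressing P. falciparum were dispensed at 2% hematocrit and 0.05% parasitemia (final), then incubated with compounds 96 hours at 37 C in 5% CO2. Luminescence after detection reagent addition reported growth.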
# Cycloheximide cs: counter-screen for Shiga toxin inhibitors: cycloheximide protein synthesis inhibition; 300,000 tested, 12% active; cell reporter, cycloheximide protein synthesis inhibition counterscreen; AID 2314; max response, %; in the data active means max response mostly above about 13%, no sharp cut-off; inactive means mostly below about 14%; further: read at 38.3 µM for the half of the compounds with a filed dose; 0% is about no effect
# Shiga toxin inh: Shiga toxin inhibition | Vero cells, Shiga toxin protein synthesis inhibition reporter | inhibition, % at 38.7 µM | 290,000 tested, 9.2% active; in the data active means inhibition mostly above about 28%, no sharp cut-off; inactive means mostly below about 43%; further: 0% is about no effect
# LmPK inhibitor: inhibitors of Leishmania mexicana pyruvate kinase; Q27686; purified LmPK, Kinase-Glo ATP luminescence, 1 h; Potency, µM (doses to about 57.5 µM), without a hit: at the top dose activity change, negative = inhibition, usual class: inhibitors; 290,000 tested, 0.37% active; AID 1721; further: potency means the concentration at half of the fitted maximal effect; on the % scale 0 is the no-effect control and ±100 the full control effect
# Target sequence (Q27686 whole entry, looked up): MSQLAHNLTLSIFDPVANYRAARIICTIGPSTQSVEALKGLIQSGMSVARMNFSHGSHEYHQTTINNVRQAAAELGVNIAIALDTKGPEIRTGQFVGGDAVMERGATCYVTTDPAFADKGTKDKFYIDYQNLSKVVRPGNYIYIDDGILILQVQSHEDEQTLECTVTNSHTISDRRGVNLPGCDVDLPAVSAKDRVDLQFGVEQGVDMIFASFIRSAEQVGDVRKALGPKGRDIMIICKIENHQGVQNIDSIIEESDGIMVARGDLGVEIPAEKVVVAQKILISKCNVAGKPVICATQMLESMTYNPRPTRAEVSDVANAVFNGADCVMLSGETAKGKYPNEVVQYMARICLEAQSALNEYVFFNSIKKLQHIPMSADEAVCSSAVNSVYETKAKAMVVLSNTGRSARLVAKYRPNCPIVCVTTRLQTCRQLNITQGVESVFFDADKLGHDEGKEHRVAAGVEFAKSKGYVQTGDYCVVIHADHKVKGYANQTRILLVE
#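 Purified LmPK (0.1 nM) converted ADP (0.1 mM) to ATP with PEP (0.5 mM) in imidazole buffer pH 7.2 with KCl and MgCl2, 1 h at room temperature. ATP was read by Kinase-Glo luminescence; data normalized to uninhibited and no-enzyme controls.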
# Pf growth 48h: inhibits P. falciparum growth in the first generation, 48 h; AID 504832; P. falciparum luciferase growth in erythrocytes, 48 h; Potency, µM (highest dose often 28.7 µM), inactives show top-dose activity change, negative = inhibition, hits mostly inhibitors; 310,000 tested, 5.9% active; further: potency means the concentration at half of the fitted maximal effect; on the % scale 0 is the no-effect control and ±100 the full control effect
#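 Luminescence readout; reporter = integrated firefly luciferase in P. falciparum. RBC culture at 2% hematocrit, 0.1% parasitemia final, 37 C/5% CO2; decreased signal taken as growth inhibition.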
# * marks the source's active call; other numbers are inactive results; i = inactive; ? = inconclusive; · = no result shown; [ ] = remark or other dose. Unless noted, the call rests on the fitted dose curve; in most records, active means well fitted inhibition curve with a large enough effect; inconclusive means small, poorly fitted or top-dose-only effect, or another doubt; inactive means no such curve, though single readings can be large or run the other way.
SMILES,Pf growth 96h,Cycloheximide cs,Shiga toxin inh,LmPK inhibitor,Pf growth 48h
Cc1cc2cc(CCNC(=O)c3cccc([N+](=O)[O-])c3)c(=O)[nH]c2cc1C,?,2,-4,2%,-16%
CC(=O)NCc1nc2ccccc2n1Cc1ccccc1F,2.1µM*,-3,-4,-1%,35%
O=C(c1cc(Cl)ccc1OCc1ccccc1)N1CCOCC1,9%,20*,26,0%,31%
Cc1c(NS(C)(=O)=O)cccc1-c1nc2cccnc2s1,42%,32*,154*,-1%,49%
N#CCc1c(C#N)c(N)nc(N2CCN(c3ccc(F)cc3)CC2)c1C#N,·,1,-24,6%,9.3µM*
O=C1N[C@@H](Cc2ccccc2)C(=O)N2CCCC12 (some centres not stated),·,5,i,·,·
O=C(CSCc1ccc(F)cc1)NCc1ccco1,·,21*,42,-3%,-8%
CCn1c(O)c(N=NC(=O)c2cccnc2)c2cc(Br)ccc21,?,-2,-11,6%,10µM*
CCN(CC)c1ccc(C(=O)NNC(=O)CNC(=O)c2cccs2)cc1,-13%,·,·,·,-8%
Cn1cc(Cl)c(C(=O)OCC(=O)Nc2ccccc2)n1,1%,-2,-5,0%,·
Cc1ccc(N(CC(=O)NC2CCCCC2C)S(=O)(=O)c2c(C)noc2C)cc1 (configuration not stated),9.3µM*,1,-6,4%,?
CCS(=O)(=O)N1CCC(N2CCC(C)CC2)CC1,18%,1,-6,0%,7%
O=C(NCCc1ccccc1)c1ccc(CS(=O)(=O)c2ccc(Br)cc2)o1,4.1µM*,13,-3,0%,-7%
COc1cc(NC(=O)c2c(OC)cccc2OC)ccc1NC(=O)c1cc2ccccc2o1,4%,22*,·,-2%,81%
Cc1ccc(OCC(=O)N(Cc2ccccc2)c2ccccn2)cc1,227%,32*,3,-3%,-18%
O=C(Nc1ccccc1)c1cc([N+](=O)[O-])ccc1NC1CCCCC1,?,0,1,5%,8.3µM*
O=C(CCN1C(=O)c2ccccc2C1=O)Nc1ccc(-c2nc3ccccc3s2)cc1,1.3µM*,33*,110*,-1%,40%
Cc1cc(CNC(=O)COc2ccccc2F)c2ccccc2n1,36%,37*,87*,-6%,96%
COCCn1c(C)cc(C(=O)COC(=O)c2ccc(Cl)c(S(N)(=O)=O)c2)c1C,120%,·,·,·,-65%
O=C(O)C1CC=CCC1C(=O)NC1CCCCC1 (configuration not stated),38%,-4,3,-6%,0%
CCc1nc2ccc(C(=O)NCCCN3CCN(c4ccccc4F)CC3)cc2nc1CC,?,-3,-10,12%,?
Cc1cc(C)n(-c2ccc(C(=O)Nc3ccc4c(c3)OCO4)cc2)n1,-16%,15,26,1%,·
Cc1[nH]c(=O)[nH]c(=O)c1S(=O)(=O)N1CCCC(C(=O)N2CCN(c3cccc(C(F)(F)F)c3)CC2)C1 (configuration not stated),0%,-3,-9,10%,-15%
O=c1cc(O)c2sc(Nc3ccc(Cl)c(F)c3)nc2[nH]1,5.9µM*,-3,4,5%,1.7µM*
COC(=O)CSc1nnc2n1C(C)(C)Cc1ccccc1-2,14%,-1,-8,-4%,1%
SMILES,Pf growth 96h,Cycloheximide cs,Shiga toxin inh,LmPK inhibitor,Pf growth 48h
CCOC(=O)Cc1csc(NS(=O)(=O)c2ccc(Cl)cc2)n1,8.3µM*,-2,-9,0%,?
CCOC(=O)CN1C(=O)C(=O)N(Cc2ccccc2F)C1=O,-10%,5,-5,4%,-1%
CCCCn1c(-c2csc3c2CCCC3)n[nH]c1=S,-9%,22,37,13µM*,·
CCOC(=O)c1c(NC(=O)Cn2cnc([N+](=O)[O-])n2)sc(C)c1C,119%,1,17,3%,-9%
NS(=O)(=O)c1ccc(CNC(=S)NC2CC2)cc1,2.1µM*,3,22,5%,28%
COc1ccc(CN2C(=O)c3cccnc3C2Nc2cc(Cl)ccc2OC)cc1 (configuration not stated),?,3,-8,1%,5.2µM*
O=C(c1ccc(Cl)cc1)N1CCN(C(=O)c2ccco2)CC1,71%,4,-12,-2%,9%

# Assay outcomes deposited in PubChem BioAssay by National Center for Advancing Translational Sciences (NCATS).
